Screens: PubChem BioAssay, National Center for Advancing Translational Sciences (NCATS)
DRD3 agonist: agonists of human D3 dopamine receptor. D3R DiscoveRx beta-arrestin cells, luminescence, 90 min. max activation, %. 410,000 tested, 0.58% active; in the data active means max activation above about 30%; further: 0% is about no effect
Target sequence (P35462 whole entry, looked up): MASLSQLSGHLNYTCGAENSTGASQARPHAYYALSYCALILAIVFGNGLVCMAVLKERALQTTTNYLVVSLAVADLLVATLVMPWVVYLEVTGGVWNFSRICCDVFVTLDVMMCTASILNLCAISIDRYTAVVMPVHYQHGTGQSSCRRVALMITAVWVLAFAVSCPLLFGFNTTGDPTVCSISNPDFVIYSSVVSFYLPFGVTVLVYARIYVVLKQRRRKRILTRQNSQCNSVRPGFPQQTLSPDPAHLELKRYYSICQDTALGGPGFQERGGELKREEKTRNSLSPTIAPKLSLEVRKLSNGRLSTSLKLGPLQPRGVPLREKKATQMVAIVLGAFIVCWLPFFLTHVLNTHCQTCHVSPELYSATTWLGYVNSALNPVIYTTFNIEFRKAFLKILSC
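Agonist-mode cell screen: cells plated at 1500/well and incubated overnight at 37 °C, then exposed to library compounds for 90 min at 37 °C. Detection reagent was added for 30–60 min at room temperature, and luminescence was read.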
IL1B secr inh: inflammasome signaling inhibition, IL-1 beta readout; THP-1 LPS/ATP IL-1B secretion, AlphaLISA, 16 h; active compounds read low; 360,000 tested, 4.7% active; AID 743279; activity change, % at 57.5 µM; in the data active means activity change below about -50%; inconclusive means mostly about -30% to -49%; further: on the % scale 0 is the no-effect control and ±100 the full control effect
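Secreted IL-1B measured by AlphaLISA bead assay after 16 h compound exposure of THP-1 cells; compounds (final up to 57.5 uM) added 1 h before LPS (250 ng/mL) and ATP (1.25 mM) stimulation; lower signal means less secretion.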
ClpP mod: qHTS Assay for Activators of ClpP. ATP-dependent Clp protease proteolytic subunit (Bacillus subtilis (strain 168)), P80244. purified B. subtilis ClpP, FRET peptide cleavage, 20 min. Potency, µM (doses to about 57.5 µM), inactives show at the highest dose activity change, negative = active. 340,000 tested, 1.9% active; active means well fitted falling curve with a large enough effect; inconclusive means small, poorly fitted or top-dose-only effect; inactive means no such curve, though single readings can be large or run the other way; further: potency means the concentration at half of the fitted maximal effect; the source files actives as falling curves though it sought activators and does not explain the sign; nearly all actives have a fitted effect of over 65% in size
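FRET quenching reversal measured ClpP activation: 10 microg/mL B. subtilis ClpP at pH 8 with the FRET-FV decapeptide, read at 430 nm after 320 nm excitation. The 20-min minus 0-min signal was scaled between DMSO/no-enzyme wells and ADEP (5.8 microM final).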
DRD3 antagonist: blocks the human D3 dopamine receptor; P35462; D3R cells, DiscoveRx beta-arrestin luminescence, antagonist mode; active compounds read low; max response, negative = inhibition, %; 360,000 tested, 2.5% active; in the data active means max response below about -50%; inconclusive means no clear call, values can overlap the other calls; further: on the % scale 0 is the no-effect control and ±100 the full control effect
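Cells expressing the human receptor were seeded at 1500 cells/well, incubated overnight at 37 degrees C in 5% CO2, then exposed to library compounds with dopamine controls for 90 minutes at 37 degrees C before luminescent detection.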
DT40 TDP1 CPT: growth inhibition of DT40 Tdp1-/-;hTDP1 cells with camptothecin (screen for TDP1 inhibitors); chicken DT40 Tdp1-/-;hTDP1 cells + 20 nM CPT, ATP luminescence, 48 h; AID 686979; 420,000 tested, 12% active; Potency, µM (titrated, usually from 46.2 µM), inactives show at the highest dose activity change, negative = growth inhibition, hits mostly inhibitors; further: potency means the concentration at half of the fitted maximal effect; on the % scale 0 is the no-effect control and ±100 the full control effect; nearly all actives have a fitted effect of over 55% in size
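Cell growth measured by CellTiter-Glo luminescence after a minimum 48 h, 37 C compound exposure with 20 nM CPT in Tdp1-knockout DT40 cells stably expressing hTDP1, seeded 400/well; qHTS titration format.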
DT40 TDP1 no CPT: qHTS for Inhibitors of human tyrosyl-DNA phosphodiesterase 1 (TDP1): qHTS in cells in absence of CPT; DT40 Tdp1-/- hTDP1 cells, no CPT, ATP luminescence, 48 h; 420,000 tested, 15% active; Potency, µM (series often up to 46.2 µM), for the others: at the top dose activity change, negative = growth inhibition, usual class: inhibitors; further: potency means the concentration at half of the fitted maximal effect; on the % scale 0 is the no-effect control and ±100 the full control effect; nearly all actives have a fitted effect of over 55% in size
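A cellular qHTS used chicken DT40 cells lacking endogenous Tdp1 but carrying stably transfected human TDP1. Compounds were applied without camptothecin, and cell growth kinetics were judged by ATP-dependent luminescence after ≥48 hr.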
* hit, by the source's call; ? = inconclusive; nt = not tested or not shown. Rows were chosen to be rich in hits. Some 21% of all compounds tested hit in one or more screens of this group. Unless noted, the call rests on the fitted dose curve; in most records, active means well fitted inhibition curve with a large enough effect; inconclusive means small, poorly fitted or top-dose-only effect; inactive means flat fitted curve, though single readings scatter.

SMILES	DRD3 agonist	IL1B secr inh	ClpP mod	DRD3 antagonist	DT40 TDP1 CPT	DT40 TDP1 no CPT
N#CC(c1ccccc1O)N1N=C(c2ccccc2)CC1c1ccccc1 (stereo unspecified)	4	10	-15%	2	18µM*	10µM*
COc1ccccc1NC(=O)CN1C(=O)COc2ccc(S(=O)(=O)N3CCCCCC3)cc21	-10	-8	0%	8	?	-11%
COc1ccccc1NC(=O)NNC(=O)c1ccncc1	0	-7	nt	-9	12%	-7%
COC(=O)[C@H](CC(C)C)NC(=O)NCc1ccc(Cl)cc1	13	-8	nt	1	16%	3%
COc1ccc(C(=O)Nc2ccc3c(c2)C(=O)c2ccccc2C3=O)cc1OC	8	11	-16%	13	10µM*	?
COC(=O)[C@]12CCCCC=C1N(Cc1ccc(Cl)cc1Cl)C(=O)[C@H](CC(=O)NCC13CC4CC(CC(C4)C1)C3)C2	-5	24	2%	-23	2%	-18%
Cc1ccc(Nc2nnc(C(C)(C)C)c(=O)n2N)cc1	6	0	1%	-2	3%	-28%
CC(Sc1nc(N2CCOCC2)nc(N2CCOCC2)n1)C(=O)Nc1ccccc1 (stereo unspecified)	2	19	-1%	24	?	-28%
CSc1nsc(N/N=C/c2ccc3c(c2)OCO3)c1C#N	-9	4	21%	1	-8%	2%
COc1ccc(OCc2cccc(C(=O)O)c2)cc1	-1	1	16%	16	?	?
COCCOc1ccc(C(F)(F)F)cc1NC(=O)c1ccc(F)cc1	-8	10	-8%	-16	3%	-3%
COC(=O)CC1C2(C)CC34OC5(C)O[C@@]6(C7/C(=C(/OC)C(C)C)C(=O)OC(c8ccoc8)[C@@]7(C)C(OC(=O)C(C)C)C(OC)[C@]6(O5)[C@@]13C)C(OC)[C@]4(OC)C2OC(C)=O (stereo partly specified)	nt	nt	nt	nt	8.2µM*	13µM*
OCC1(Cc2ccccc2)CCCN(Cc2c[nH]c3ccccc23)C1 (stereo unspecified)	-30	-65*	nt	-57*	12µM*	18µM*
CCN(c1cccc(C)c1)S(=O)(=O)c1nnc(NC(=O)c2ccco2)s1	-13	-15	-5%	?	0%	-6%
CN1/C(=C/C(=S)NC(=O)C2(C)CC2(Cl)Cl)C(C)(C)c2ccccc21 (stereo unspecified)	1	-13	nt	?	?	23µM*
COc1ccc(NC(=O)c2cc(-c3ccc(C)o3)nc3ccccc23)cc1OC	0	?	3.5µM*	?	18µM*	16µM*
CCC(CC)c1nn2c(=O)cc(COc3ccc(NC(=O)c4cccc(Cl)c4)cc3)nc2s1	2	nt	-6%	nt	-1%	-15%
CN1C2C=C3C(C#N)=C(N)C(C#N)(C#N)[C@H](c4c(F)cccc4F)[C@H]3C1CC2 (stereo partly specified)	-5	-93*	-24%	-14	7.3µM*	10µM*
CC(C)c1ccc(/C=C2\SC(=O)N(CC(=O)NC3CCS(=O)(=O)C3)C2=O)cc1 (stereo unspecified)	5	-30	-1%	10	23µM*	16µM*
COc1ccc2oc(C(=O)NCc3cc(OC)c(OC)cc3OC)c(C)c2c1	-3	-14	nt	-9	23µM*	16µM*
Cc1ccc(CNc2nc(NCc3ccccc3)nc3ccsc23)c(C)c1	-9	-88*	4%	-18	9.2µM*	?
CCn1c(SCC(=O)Nc2nc(-c3ccc(C)cc3)cs2)nnc1-c1ccccc1O	5	-51*	-9%	46	?	?
NC(=O)Cn1cc(C(=O)c2cccs2)c2ccccc21	-8	18	20µM*	-15	9%	3%
O=C(NC1CCN(C(=O)Nc2ccccc2Cl)CC1)c1ccco1	-1	15	nt	-1	-6%	-7%
COCCCN1C(=O)c2[nH]nc(-c3ccccc3O)c2C1c1cccc(Cl)c1 (stereo unspecified)	0	10	-1%	-15	21µM*	2.9µM*
